Screen size: about 5,500 compounds; about 2,000 (36%) were called active. Another 18% or so got no clear call; they are omitted. Rule as the data show it: active = normalized growth mostly below about 0.91 (no sharp cut-off); inconclusive = no clear call, values can overlap the other calls; inactive = mostly above about 0.92. This is one part of the list.
Test: chemical genetic growth profiling, strain panel (AID 1159580);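 also: tested at 20 µM; growth read once vehicle control cultures reached saturation at 30 °C; 1 = growth at the plate median or of vehicle wells; lower values mean less growth of the strain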
Settings: S. cerevisiae deletion strains, growth OD
[1] = locus YNL153C, strain GIM3, active compounds read low
[2] = locus YNL322C, strain KRE1, active compounds read low
[3] = locus YPL241C, strain CIN2, active compounds read low

Measured: normalized growth

CC(=O)C1=C(C)Nc2ccccc2S1
inactive: locus YAL013W, strain DEP1, active compounds read low 0.959 | locus YBR229C, strain ROT2, active compounds read low 0.949 | locus YDL101C, strain DUN1, active compounds read low 0.938 | locus YDR150W, strain NUM1, active compounds read low 0.911 | locus YEL061C, strain CIN8, active compounds read low 0.943 | locus YGR078C, strain PAC10, active compounds read low 0.982 | locus YGR229C, strain SMI1, active compounds read low 1.02 | locus YHR030C, strain SLT2, active compounds read low 0.922 | locus YHR087W, strain rtc3, active compounds read low 1.01 | locus YJL187C, strain SWE1, active compounds read low 0.954 | locus YJR075W, strain HOC1, active compounds read low 0.974 | locus YLR039C, strain RIC1, active compounds read low 0.978 | locus YLR058C, strain SHM2 (second series), active compounds read low 0.987 | locus YLR262C, strain YPT6, active compounds read low 1.03 | locus YML094W, strain GIM5, active compounds read low 0.888 | locus YMR219W, strain ESC1, active compounds read low 0.971 | [1] 0.963 | locus YNL298W, strain CLA4 (second series), active compounds read low 0.857 | [2] 1.02 | locus YPL055C, strain LGE1, active compounds read low 0.795
active: locus YLR085C, strain ARP6, active compounds read low 0.622 | locus YMR263W, strain SAP30, active compounds read low 0.852 | locus YNR030W, strain Alg12, active compounds read low 0.804 | [3] 0.849 | locus YPR135W, strain CTF4, active compounds read low 0.623

CCCN(CCC)C(=O)Cc1c(-c2ccc(Cl)cc2)nc2c(Cl)cc(Cl)cn12
inactive: locus YAL040C, strain CLN3, active compounds read low 1 | locus YDR363W, strain ESC2, active compounds read low 1.01 | locus YER002W, strain NOP16, active compounds read low 1.05 | locus YMR307W, strain GAS1, active compounds read low 1 | locus YNL128W, strain TEP1, active compounds read low 1.01 | [1] 1.02 | locus YNL175C, strain NOP13, active compounds read low 1.03 | locus YNL197C, strain WHI3, active compounds read low 1.03 | locus YNL224C, strain SQS1, active compounds read low 1.01 | [2] 0.985 | locus YOR083W, strain WHI5 (second series), active compounds read low 1.08 | [3] 0.992

From PubChem BioAssay AID1159580 (chemical genetic matrix, 2015)
